The list is not random: actives were taken first. Their share in the collection is about 18%.
DT40 TDP1 CPT = growth inhibition of DT40 Tdp1-/-;hTDP1 cells with camptothecin (screen for TDP1 inhibitors). chicken DT40 Tdp1-/-;hTDP1 cells + 20 nM CPT, ATP luminescence, 48 h. Potency, µM (titrated, usually from 46.2 µM), for inactives: at the highest dose activity change, negative = growth inhibition, hits mostly inhibitors. actives 12% (n = 420,000); note: potency is the fitted concentration of half-maximal effect; % is set by controls: 0 for no effect and ±100 for the full control effect; nearly all actives have a fitted effect of over 55% in size
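Chicken DT40 Tdp1-/- cells complemented with human TDP1, 400 cells/well, exposed to compounds plus 20 nM camptothecin for at least 48 h at 37 C; viability read as ATP content by CellTiter-Glo luminescence.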
IL-1B inflam inh = blocks inflammasome-driven IL-1 beta release; THP-1 LPS/ATP IL-1B secretion, AlphaLISA, 16 h; active compounds read low; activity change, % at 57.5 µM; actives 4.7% (n = 360,000); in the data active = activity change below about -50%; inconclusive = mostly about -30% to -49%; note: % is set by controls: 0 for no effect and ±100 for the full control effect
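Secreted IL-1B measured by AlphaLISA bead assay after 16 h compound exposure of THP-1 cells; compounds (final up to 57.5 uM) added 1 h before LPS (250 ng/mL) and ATP (1.25 mM) stimulation; lower signal means less secretion.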
HepG2 viability = HepG2 cytotoxicity, counter-screen for TGF-b inhibitors | HepG2 CAGA-GFP viability, ATP luminescence, 18 h | Potency, µM (highest dose often 46.1 µM), without a hit: at the highest dose activity change, negative = cytotoxicity, hits mostly cytotoxic | actives 0.76% (n = 410,000); note: potency is the fitted concentration of half-maximal effect
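CellTiter-Glo luminescence gave cytotoxicity after 18 hours at 37 degrees C. The cells were HepG2 CAGA-GFP in 1% FBS DMEM, stimulated with 500 pg/mL TGF-beta after compound addition. %Activity was normalised to no-cell wells (complete cell-killing) and DMSO (no toxicity), and curves were fitted and classified.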
DT40 TDP1 no CPT = qHTS for Inhibitors of human tyrosyl-DNA phosphodiesterase 1 (TDP1): qHTS in cells in absence of CPT; AID 686978, 2013; Potency, µM (series often up to 46.2 µM), inactives show at the highest dose activity change, negative = growth inhibition, hits mostly inhibitors; DT40 Tdp1-/- hTDP1 cells, no CPT, ATP luminescence, 48 h; actives 15% (n = 420,000); note: potency is the fitted concentration of half-maximal effect; % is set by controls: 0 for no effect and ±100 for the full control effect; nearly all actives have a fitted effect of over 55% in size
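DT40 Tdp1-/-;hTDP1 cells, no CPT (DMSO vehicle only), 400 cells/well; compounds pin-transferred; ≥48 hr, 37 °C; CellTiter-Glo 30 min RT dark, luminescence read.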
TDP1 block = TDP1 (human) enzyme inhibition; Potency, µM (top dose mostly 130 µM), inactives show top-dose activity change, negative = inhibition, hits mostly inhibitors; actives 0.28% (n = 350,000); recombinant TDP1, AlphaScreen DNA substrate cleavage; AID 485290; Q9NUW8; note: potency is the fitted concentration of half-maximal effect; % is set by controls: 0 for no effect and ±100 for the full control effect; nearly all actives have a fitted effect of over 40% in size
Target sequence (Q9NUW8 whole entry, looked up): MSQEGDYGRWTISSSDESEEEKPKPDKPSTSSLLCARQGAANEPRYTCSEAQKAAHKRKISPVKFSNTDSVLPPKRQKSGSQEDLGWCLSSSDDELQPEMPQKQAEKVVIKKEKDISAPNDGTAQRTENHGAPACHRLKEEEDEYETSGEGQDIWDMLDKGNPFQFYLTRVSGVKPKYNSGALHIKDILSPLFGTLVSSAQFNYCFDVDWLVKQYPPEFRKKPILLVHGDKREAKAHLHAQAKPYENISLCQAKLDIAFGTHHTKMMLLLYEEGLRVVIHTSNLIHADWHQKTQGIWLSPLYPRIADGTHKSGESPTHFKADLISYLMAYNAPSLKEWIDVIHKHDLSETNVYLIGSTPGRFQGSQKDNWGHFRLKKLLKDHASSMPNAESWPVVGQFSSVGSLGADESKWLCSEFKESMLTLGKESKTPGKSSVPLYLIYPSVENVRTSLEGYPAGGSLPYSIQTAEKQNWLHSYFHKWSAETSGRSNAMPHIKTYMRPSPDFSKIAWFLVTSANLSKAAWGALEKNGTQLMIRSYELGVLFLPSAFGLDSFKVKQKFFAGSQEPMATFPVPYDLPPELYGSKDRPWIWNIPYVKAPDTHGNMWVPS
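Here, a 5' biotin and 3' phosphotyrosine-FITC DNA oligonucleotide reports Tdp1 activity: intact substrate bridges AlphaScreen beads, while cleavage leaves a 3' phosphate and drops signal. All incubations at room temperature.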
TGFb SMAD3 inh = inhibitors of TGF-b signaling; actives 1.2% (n = 410,000); HepG2 CAGA-GFP TGF-b/SMAD3 reporter, GFP fluorescence, 18 h; TGF-beta stimulated, 500 pg/mL final; AID 588855; Potency, µM (doses to about 46.1 µM), for inactives: at the highest dose activity, negative = inhibition, hits mostly inhibitors; note: potency is the fitted concentration of half-maximal effect; % is set by controls: 0 for no effect and ±100 for the full control effect; nearly all actives have a fitted effect of over 65% in size
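Inhibition of TGF-beta-driven CAGA-GFP reporter expression in HEPG2 cells is measured by cellular GFP fluorescence after 18 h stimulation with 500 pg/mL recombinant TGF-beta in 1% FBS medium at 37 degrees C.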
The depositor's hits bear a star; i = inactive; ? = inconclusive; . = not tested or not shown; ! = a repeat was not active; [ ] = dose if it differs, or a comment. Unless noted, calls come from the whole dose curve; as a rule, active = well fitted curve in the direction sought with a large enough effect; inconclusive = small, poorly fitted or top-dose-only effect, or another doubt; inactive = no such curve, though single readings can be large; an effect the other way counts as inactive or inconclusive.

SMILES	DT40 TDP1 CPT	IL-1B inflam inh	HepG2 viability	DT40 TDP1 no CPT	TDP1 block	TGFb SMAD3 inh
CCN(c1ccccc1)S(=O)(=O)c1ccc(C(=O)Nc2nnc(C3CC3)o2)cc1	21µM*	80	-16%	18µM*	8%	-9%
CCOC(=O)[C@]12CCC=C1N(Cc1ccccc1)C(=O)[C@H](CC(=O)NCc1ccccc1)C2	?	-7	.	16µM*	.	.
COc1ccc(S(=O)(=O)NCC2CCC(C(=O)N3CCC4(CC3)OCCO4)CC2)cc1 (configuration not stated)	2%	16	10%	-6%	2%	4%
COc1cc(-c2noc(CCC(=O)Nc3cccnc3)n2)cc(OC)c1OC	-6%	-15	3%	-28%	4%	-15%
COc1ccc(CNCCCn2cnc(C(=O)Nc3ccc(C)c(C)c3)n2)cc1	?	-17	-16%	16µM*	.	18%
O=C(CN(C(=O)CCC(=O)Nc1nccs1)c1ccccc1F)NCCc1ccccc1	-1%	14	-5%	-28%	-5%	1%
Cc1ccc(C)c(N2CCN(C(=O)c3ccc(N4CCCC4=O)cc3)CC2)c1	?	0	-25%	16µM*	.	?
CCCN1CCC(NC(=O)c2cccc(Oc3ccccc3)c2)CC1	?	i	0%	23µM*	0%	22%
COC(=O)[C@@]1(C(C)C)N=C(c2cc(OC)c(OC)c(OC)c2)[C@]2(O1)C(=O)Nc1ccc(F)cc12	?	16	.	?	.	.
O=C(C[n+]1ccc2ccccc2c1)c1ccc(F)cc1	?	.	-49%	?	.	?
CN(C(=O)c1cnc(N2CCN(c3ncccn3)CC2)c2ccccc12)c1ccc(Cl)cc1	?	-84*	10%	21µM*	0%	5%
COc1ccc(C(C[N+](=O)[O-])c2c(-c3ccccc3)cc3ccccn23)c(OC)c1 (configuration not stated)	2.9µM*	-11	11µM*	5.2µM*	-7%	10µM*
COc1ccc(CNC(=O)C2CC(c3ccccc3[N+](=O)[O-])=NO2)cc1 (configuration not stated)	-22%	5	-13%	-20%	0%	-8%
COc1ccc(C)cc1Cn1c(S(C)(=O)=O)nc2ccccc21	16µM*	16	-3%	21µM*	3%	-5%
CC(C)(C)c1ccc(CC(=O)N2CCC2(C)C(=O)NCc2cccc3ccccc23)cc1 (configuration not stated)	23µM*	?	-106%	26µM*	.	?
COc1ccc(CCC(=O)N2c3ccccc3N=C(c3ccc(C(F)(F)F)cc3)C2C(=O)NC(C)(C)C)cc1 (configuration not stated)	?	-10	.	?	.	.
O=C(Nc1ccccc1Cl)c1cc2c(-c3ccccc3)nn(-c3ccccc3)c2s1	.	.	2%	.	-2%	11%
Cc1cc(C)c2c(CN3CCN(Cc4ccc5c(c4)OCO5)CC3)cc(=O)oc2c1	?	-3	-7%	16µM*	4%	-3%
CN(C)/C=N/C(=S)Nc1ccc(Cl)cc1	-12%	-13	-6%	?	3%	-14%
CCOC(=O)c1cn(-c2c(Cl)cccc2Cl)c2cc(Cl)c([N+](=O)[O-])cc2c1=O	?	-54*	-14%	16µM*	8%	3%
C[C@@H](C(=O)NCC1CC1)[C@@H]1C[C@@]1(C)[C@@H](NC(=O)OCc1ccccc1)c1ccccc1	?	-1	-17%	15µM*	0%	-4%
COc1cc2c(cc1OC)/C(=C/c1ccc(Br)cc1)C(=O)OC2	?	0	-10%	18µM*	3%	0%
COc1ccc(NC(=O)c2oc3ccc4c(c3c2C)C(=O)CC(C)(C)O4)cc1OC	21µM*	.	-17%	12µM*	8%	-27%
CCCOc1ccc(F)cc1-c1cc(C(=O)Nc2ccc(OC)nc2)[nH]n1	?	?	-18%	18µM*	.	2%
Oc1ccc(/C=C/c2ccc3cccc(O)c3n2)cc1Br	?	38	-57%	?	.	?
SMILES	DT40 TDP1 CPT	IL-1B inflam inh	HepG2 viability	DT40 TDP1 no CPT	TDP1 block	TGFb SMAD3 inh
CCNC(=S)Nc1ccccc1-c1ccccc1	0%	1	5%	-13%	0%	8%
O=C(NCc1ccccc1)c1cccc(COc2ccc(Cl)cc2)c1	-14%	?	-18%	?	-5%	-26%
O=C(c1ccc2ccccc2c1)C1CCCN(C(=O)c2noc3c2CCCC3)C1 (configuration not stated)	?	-72*	-25%	?	8%	?
C[C@@H]1CCCCO[C@@H](CN(C)S(=O)(=O)c2ccccc2)[C@@H](C)CN([C@H](C)CO)C(=O)c2cc(N(C)C)ccc2O1	-18%	-6	-9%	?	.	0%
Cc1cccc(C(=O)N2CCc3cc(CNC(=O)CCc4ccccc4)ccc32)c1	15µM*	.	-5%	13µM*	0%	3%
CCN1CCN(Cc2cccc(Oc3ccccc3)c2)CC1	-15%	-12	-11%	-15%	.	15%
CCNC(=O)C1(C)CCCN(C(=O)c2nc3ccccc3s2)C1 (configuration not stated)	1%	-8	9%	-7%	.	11%
COc1ccc(OCC(O)Cn2c(=N)n(CCN3CCCCC3)c3ccccc32)cc1 (configuration not stated)	13µM*	-57*	-53%	18µM*	9%	?
O=c1oc2c(CN3CCCCC3)c(O)ccc2cc1-c1nc2ccccc2[nH]1	7%	52	3%	12%	-5%	29%
Cc1ccc(O)c(NC(=S)NC(=O)Cc2ccc(Cl)cc2)c1	?	86	-23%	?	.	-23%
NC(N)=N/N=C/c1ccc(Cl)cc1Cl	16µM*	-99*	-84%	23µM*	0%	?
Cc1ccnc(NC(=O)c2cccc(S(=O)(=O)N3CCN(c4ccc(F)cc4)CC3)c2)c1	?	-22	-5%	?	-7%[0.505 µM]	-22%
Cc1ccc(CNC(=O)CSc2ncc(C(=O)Nc3ccccc3)c(=O)n2C)cc1	12µM*	24	-4%	15µM*	0%	-6%
CCOCCCNC(=O)c1cc2c(=O)n(CC)c3ccccc3c2s1	?	0	-40%	?	.	-21%

Source: PubChem
